Each structure is given as a SMILES string. Calls of active or inactive are those of the source. The calls were made as follows: active = hit-call score of the fitted dose curve at least 0.9, where 1 is the maximum; inactive = score below 0.9.

Read-out in this assay: sulfotransferase 2A1 (SULT2A1), SULT2A1 (gene 6822)
Nature of the assay: LTEA_HepaRG_SULT2A1: Life Technologies and Expression Analysis (LTEA) Assay for sulfotransferase 2A1 (SULT2A1) using HepaRG (AID 2283531). Conditions: mRNA level, 48 h; actives raise or lower the signal. How it is done: LTEA_HepaRG is a cell based, multiplexed-readout assay that uses HepaRG, a human liver cell line, with measurements taken at 48 hours after chemical dosing on a 96-well plate.LTEA_HepaRG_SULT2A1 is one of 102 assay component(s) measured in the LTEA HepaRG cell culture assay. It is a marker of NR mediated transport.Data from the assay component LTEA_HepaRG_SULT2A1 was analyzed into 1 endpoint. This assay endpoint, LTEA_HepaRG_SULT2A1, was analyzed with bidirectional fitting relative to DMSO as the negative control and baseline of activity. Using a type of inducible reporter, measures of mRNA induction for gain or loss-of-signal activity can be used to understand regulation of transcription factor activity. To generalize the intended target to other relatable targets, this assay endpoint is annotated to the transferase intended target family, where the subfamily is sulfotransferase.
A total of 1060 chemcials from the ToxCast library were tested in eight-point concentration-response experiments. Cell culture and cytotoxicity assays were conducted at Thermo Fisher Scientific's Custom Services facility (Madison, WI). A single lot of human HepaRG cells (Thermo Fisher Scientific, Frederick, MD) was used for the cell culture experiments. 96-well format collagen type I coated plates of human HepaRG cells were prepared using established methods. Briefly, cryopreserved HepaRG cells were thawed, plated at a density of approximately 100,000 cells/well in HepaRG Thaw, Plate, and General Purpose media (HPRG770, Thermo Fisher Scientific), and incubated for 48 hours. 0.5% DMSO was selected as vehicle control to balance the requisite need of DMSO in HepaRG cultures to maintain differentiation (for example, baseline metabolism, proportions of hepatocytes vs. cholangiocytes), while enabling further hepatic receptor pathway activation (for example, PXR and CAR) in response to chemical exposure. 48 hours after plating, the culture medium was replaced with HepaRG Serum-Free Incudtion Media. Cells were exposed to each test chemical in duplicate and maintained in CO2 incubators for another 48 hours. Chemical plates were thawed to room temperature and 200x concentrations of treatment groups were prepared. 8-point conentration-reponse curves were made with the highest exposure at 100 uM, followed by half-log dilutions, all in 0.5% DMSO. Each test plate contained variouse controls, induction positive controls (1mM phenobarbital), cytotoxicity positive controls ([…] aflatoxin B1), vehicle controls (0.5% DMSO), and total lysis controls (0.5% DMSO). Cell morphology images were taken using an Essen IncuCyte FLR automated microscope, with six 96-well plates imaged in about 24 minutes. Images were captured and exported and JPEG files. Spent culture media was transfered to black-well plates for the LDH assay, and remaining media was sorted at -80 C for later use. Cells were treated with RLT buffer and frozen until shipped for gene expression analysis. Total RNA was isolated from the cell suspension in 75 uL of Buffer RLT (Qiagen, Germantown, MD 20874) by Quintiles/Expression Analysis (Durham, NC) using a custom isolation procedure. Total RNA from each plate well was transferred to a preamplification plate. Fluidigm's 96.96 Dynamic ArrayTM (Fluidigm, Amsterdam, the Netherlands) technology was used for gene expression analyses by quantitative reverse transcription polymerase chain reaction (qRT-PCR, performed by Quintiles/Expression Analysis, Durham, NC)89. Standard TaqManTM Assays (Applied Biosystems/ThermoFisher Scientific, Foster City, CA) were used to assess the expression of 93 genes selected based on their selectivity and sensitivity to important hepatic receptors known to be modulated by environmental chemicals; importance in human hepatocyte functionality; and hepatotoxicity. […]
Turning to `O=C(NS(=O)(=O)/C=C/c1ccccc1)c1ccc(F)cc1Cl`, the result was inactive.

Take `O=P(OC(CCl)CCl)(OC(CCl)CCl)OC(CCl)CCl`: the AC50 was 79.1 µM (active). As for `CC(=O)c1ccc2c(c1)[C@H](NC(=O)c1ccc(F)cc1)[C@@H](O)C(C)(C)O2`, the result was inactive. Take `O=C(OC[C@H]1O[C@@H](OC(=O)c2cc(O)c(O)c(OC(=O)c3cc(O)c(O)c(O)c3)c2)[C@H](OC(=O)c2cc(O)c(O)c(OC(=O)c3cc(O)c(O)c(O)c3)c2)[C@@H](OC(=O)c2cc(O)c(O)c(OC(=O)c3cc(O)c(O)c(O)c3)c2)[C@@H]1OC(=O)c1cc(O)c(O)c(OC(=O)c2cc(O)c(O)c(O)c2)c1)c1cc(O)c(O)c(OC(=O)c2cc(O)c(O)c(O)c2)c1`: the AC50 was 9.46 µM (active).

Turning to `O=c1[nH]c2ccc(S(=O)CCN3CCC(Cc4ccc(F)cc4)CC3)cc2o1` (stereo not given), the compound was called inactive.

On to `Clc1nc(Cl)c(Cl)c(Cl)c1Cl`, for which the call was inactive. Consider `Cc1ccc(S(=O)(=O)O)cc1C`, for which the compound was classed as inactive. With `CCCN(C1CCN(C(=O)C2CCNCC2)CC1)[C@@H]1CCc2ccc(OC)cc2C1`, the AC50 is 83.5 µM (active). With `CCCCCCc1ccc(O)cc1O`, the compound was called inactive.

In the case of `Cc1ccc(C)c(O)c1`, the compound was called inactive. Same read-out and setting: then `CC(C)=CCC/C(C)=C\CO`, with “inactive”. As to `CC(C)CCO`, the call was inactive. Same read-out and setting: then `COC(=O)c1ccccc1O`, with “inactive”; and `CCN(C(=O)c1cc(C)cc(OC[C@H](C)Nc2ccncc2)c1)C(C)C`, with “inactive”; and `O=C(O)c1cccc(N(Cc2cccnc2)c2ccc(OC(F)F)c(OC(F)F)c2)c1`, with “inactive”.

As to `C1=CCCC=CCCC=CCC1`, the outcome was inactive. For `CCC(C)(C)C(=O)O[C@H]1C[C@@H](C)C=C2C=C[C@H](C)[C@H](CC[C@@H]3C[C@@H](O)CC(=O)O3)[C@H]21`, the compound was classed as inactive. For the compound `C1N2CN3CN1CN(C2)C3`, the call was inactive. Still for that read-out and setting: then `O=C1CCC(N2C(=O)c3ccccc3C2=O)C(=O)N1` (stereo not given), with “inactive”; and `COc1ccc(-n2nc(C(F)F)cc2-c2ccc(S(C)=O)cc2)cc1` (stereo not given), with “inactive”. On to `CC(=O)OCCC(C)C`, for which the outcome was inactive. Same read-out and setting: then `COc1ccc(/C=C/S(=O)(=O)NC(=O)c2ccc(C)cc2Cl)cc1`, with “inactive”. With `CC[C@H]1CC[C@H](NCc2cc3c(cc2OC)[C@H]2C[C@H]2C(=O)N3C)[C@H](c2ccccc2)N1`, the AC50 is 50 µM (active). Consider `O=C(O)CCN(C1(C(=O)NO)CCCC1)S(=O)(=O)c1ccc(Oc2ccc(F)cc2)cc1`, for which the outcome was inactive.

As to `Cc1ccc(N)cc1O`, the outcome was inactive. With `COc1cccc(-c2ccc(/C=C\CN3CCCCCC3)cc2Cl)c1`, the AC50 was 83.2 µM (active). In the case of `CCCCC(CC)COC(=O)CCCCCCCCC(=O)OCC(CC)CCCC` (stereo not given), the compound was classed as inactive. `COCCOc1cc2cc(C(=O)NC3CCN(C(C)C)CC3)n(CC(=O)Nc3ccc(Cl)cn3)c2cn1`: the compound was classed as inactive. In the case of `CCn1nc(Cc2ccccc2)cc1C1CCN(C[C@H]2C[C@H](N(C)[C@@H](C(=O)O)C(C)C)C[C@@H]2c2cccc(F)c2)CC1`, the outcome was inactive.

With `Nc1ccc(Nc2ccccc2)cc1`, the outcome was inactive. With `COC(=O)CC(=O)OC`, the outcome was inactive. In the case of `COc1ccc2sc(C(=O)Nc3nnn[nH]3)c(OC(C)C)c2c1`, the AC50 is 78.4 µM (active). Take `CC(=O)OC[C@H]1O[C@@](COC(C)=O)(O[C@H]2O[C@H](COC(C)=O)[C@@H](OC(C)=O)[C@H](OC(C)=O)[C@H]2OC(C)=O)[C@@H](OC(C)=O)[C@@H]1OC(C)=O`: the outcome was inactive. With `CC(O)CN(CCN(CC(C)O)CC(C)O)CC(C)O` (stereo not given), the result was inactive. The same measure, in the same setting: then `CC(C)(O)c1coc(S(=O)(=O)NC(=O)Nc2c3c(cc4c2CCC4)CCC3)c1`, with “inactive”; and `CN(C)c1ccc(N=NS(=O)(=O)O)cc1`, with “inactive”; and `C[C@](N)(Cc1ccc(O)c(O)c1)C(=O)O`, with “inactive”.

Consider `CN(C)c1ccc(Cc2ccc(N(C)C)cc2)cc1`, for which the compound was classed as inactive. Same read-out and setting: then `Cc1ccc(O)cc1`, with “inactive”; and `CCCCCCCCCCCCCCCO`, with “inactive”.

The term AC50 denotes the midpoint of the concentration-response curve, whichever way the signal moves.

These data come from PubChem BioAssay (EPA / NIEHS).
